{"source": "paper PMC7862700", "about": "“An all-to-all approach to the identification of sequence-specific readers for epigenetic DNA modifications on cytosine”", "assay_in_all_cases": "DAPPL (digital affinity profiling via proximity ligation, sequencing); 10 mM Tris-HCl pH 7.5, 50 mM NaCl, 1 mM DTT, 4% glycerol, room temperature, 30 min; GST-TFs on glutathione beads, 16-mer random dsDNA library, 0.1% formaldehyde crosslink after washing; high values mean tight binding", "key": {"[1]": {"molecular_target": "T1, FEV (Homo sapiens, UniProt Q99581 1-238)", "T1 sequence": "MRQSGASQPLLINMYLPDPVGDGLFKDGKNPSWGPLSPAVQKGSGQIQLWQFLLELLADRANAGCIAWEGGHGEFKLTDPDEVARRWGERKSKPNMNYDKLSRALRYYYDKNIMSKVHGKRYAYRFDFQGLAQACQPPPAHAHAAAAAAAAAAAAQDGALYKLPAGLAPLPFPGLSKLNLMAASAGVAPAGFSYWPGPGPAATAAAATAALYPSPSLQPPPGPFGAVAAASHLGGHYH", "conditions": "protein: recombinant; tags: N-terminal GST; dsDNA, one strand shown", "summary_of_the_method": "(§1)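 Yeast served to express human transcription factors as GST fusions, which were then captured on glutathione beads and labelled with DNA barcodes. Pooled with a tag-only sample, they were incubated with 200 nmole of a 16-mer random double-stranded DNA library for 30 min at room temperature in Tris/NaCl/DTT/glycerol buffer, washed, crosslinked with 0.1% formaldehyde, ligated by proximity, amplified by PCR and sequenced. Dividing each hexamer's read frequency for a factor by its frequency for the tag-only sample gives the binding signal.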"}, "[2]": {"molecular_target": "ETV5 (Homo sapiens, UniProt P41161 1-510)", "sequence (P41161 whole entry)": "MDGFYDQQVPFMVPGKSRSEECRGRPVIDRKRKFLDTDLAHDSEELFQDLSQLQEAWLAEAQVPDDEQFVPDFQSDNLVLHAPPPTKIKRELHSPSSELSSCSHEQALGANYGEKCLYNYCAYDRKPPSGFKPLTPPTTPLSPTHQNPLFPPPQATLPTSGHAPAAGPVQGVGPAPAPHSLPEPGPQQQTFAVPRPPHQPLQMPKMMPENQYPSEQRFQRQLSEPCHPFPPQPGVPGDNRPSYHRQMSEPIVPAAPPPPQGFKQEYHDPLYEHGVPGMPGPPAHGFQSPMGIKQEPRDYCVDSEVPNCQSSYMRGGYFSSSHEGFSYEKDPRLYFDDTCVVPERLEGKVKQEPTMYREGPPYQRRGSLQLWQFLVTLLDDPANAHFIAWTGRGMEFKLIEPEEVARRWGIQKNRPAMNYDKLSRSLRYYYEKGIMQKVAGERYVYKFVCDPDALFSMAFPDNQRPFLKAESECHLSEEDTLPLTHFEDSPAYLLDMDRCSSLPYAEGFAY", "conditions": "protein: recombinant; tags: N-terminal GST; dsDNA, one strand shown", "summary_of_the_method": "as §1"}, "[3]": {"molecular_target": "HSF1 (Homo sapiens, UniProt Q00613 1-529)", "sequence (Q00613 whole entry)": "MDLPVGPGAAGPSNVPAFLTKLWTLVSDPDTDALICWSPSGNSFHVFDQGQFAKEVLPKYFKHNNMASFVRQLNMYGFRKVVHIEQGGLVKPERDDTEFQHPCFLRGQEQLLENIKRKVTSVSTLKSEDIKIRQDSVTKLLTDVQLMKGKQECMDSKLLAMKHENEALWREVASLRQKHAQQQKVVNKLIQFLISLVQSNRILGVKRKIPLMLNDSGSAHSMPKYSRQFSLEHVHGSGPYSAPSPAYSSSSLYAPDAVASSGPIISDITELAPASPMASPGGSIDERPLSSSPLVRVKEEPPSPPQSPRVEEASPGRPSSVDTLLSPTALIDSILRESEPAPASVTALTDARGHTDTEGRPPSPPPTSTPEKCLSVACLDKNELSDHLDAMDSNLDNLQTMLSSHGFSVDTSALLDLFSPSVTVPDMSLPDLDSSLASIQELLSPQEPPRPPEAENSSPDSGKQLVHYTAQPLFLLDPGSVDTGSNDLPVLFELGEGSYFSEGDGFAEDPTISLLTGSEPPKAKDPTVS", "conditions": "protein: recombinant; tags: N-terminal GST; chain copies: 3; dsDNA, one strand shown", "summary_of_the_method": "as §1"}, "[4]": {"molecular_target": "T2, SPIC (Homo sapiens, UniProt Q8N5J4 1-248)", "T2 sequence": "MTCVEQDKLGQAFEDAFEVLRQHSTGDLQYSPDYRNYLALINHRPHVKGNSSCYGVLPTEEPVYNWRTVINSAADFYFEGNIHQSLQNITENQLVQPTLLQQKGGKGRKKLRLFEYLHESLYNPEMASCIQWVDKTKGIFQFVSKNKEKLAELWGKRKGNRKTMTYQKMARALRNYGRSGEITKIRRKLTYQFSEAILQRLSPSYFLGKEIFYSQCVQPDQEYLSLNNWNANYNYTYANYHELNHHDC", "conditions": "protein: recombinant; tags: N-terminal GST; dsDNA, one strand shown", "summary_of_the_method": "as §1"}, "[5]": {"molecular_target": "ELF4 (Homo sapiens, UniProt Q99607 1-663)", "sequence (Q99607 whole entry)": "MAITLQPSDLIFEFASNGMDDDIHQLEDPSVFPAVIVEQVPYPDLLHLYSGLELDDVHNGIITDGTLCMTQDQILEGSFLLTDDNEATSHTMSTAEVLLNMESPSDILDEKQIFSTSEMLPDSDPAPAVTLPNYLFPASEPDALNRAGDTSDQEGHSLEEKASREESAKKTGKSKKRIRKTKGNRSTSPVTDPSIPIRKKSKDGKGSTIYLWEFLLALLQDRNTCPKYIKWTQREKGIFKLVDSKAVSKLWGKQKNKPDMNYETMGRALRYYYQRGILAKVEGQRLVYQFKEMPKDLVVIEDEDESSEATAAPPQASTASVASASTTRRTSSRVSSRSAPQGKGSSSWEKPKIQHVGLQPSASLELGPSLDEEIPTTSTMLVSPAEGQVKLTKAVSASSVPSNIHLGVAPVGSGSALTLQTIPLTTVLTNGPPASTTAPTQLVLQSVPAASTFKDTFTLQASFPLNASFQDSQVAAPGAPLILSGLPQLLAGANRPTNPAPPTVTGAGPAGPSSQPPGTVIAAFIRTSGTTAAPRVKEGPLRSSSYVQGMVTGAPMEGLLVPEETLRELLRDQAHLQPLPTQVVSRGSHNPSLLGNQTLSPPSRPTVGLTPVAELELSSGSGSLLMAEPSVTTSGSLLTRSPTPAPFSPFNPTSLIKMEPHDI", "conditions": "protein: recombinant; tags: N-terminal GST; dsDNA, one strand shown", "summary_of_the_method": "as §1"}, "[6]": {"molecular_target": "T3, ELK4 (Homo sapiens, UniProt P28324-2 1-405)", "T3 sequence": "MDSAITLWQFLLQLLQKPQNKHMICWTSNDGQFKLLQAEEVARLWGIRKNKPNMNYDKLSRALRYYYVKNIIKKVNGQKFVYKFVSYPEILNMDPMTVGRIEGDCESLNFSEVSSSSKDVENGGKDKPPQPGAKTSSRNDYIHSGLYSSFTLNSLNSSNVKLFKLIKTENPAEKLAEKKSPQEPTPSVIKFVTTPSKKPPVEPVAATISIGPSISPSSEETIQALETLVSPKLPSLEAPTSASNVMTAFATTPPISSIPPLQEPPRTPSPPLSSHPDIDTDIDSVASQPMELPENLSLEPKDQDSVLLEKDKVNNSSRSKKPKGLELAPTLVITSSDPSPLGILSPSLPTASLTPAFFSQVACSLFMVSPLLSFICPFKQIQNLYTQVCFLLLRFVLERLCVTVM", "conditions": "protein: recombinant; tags: N-terminal GST; dsDNA, one strand shown", "summary_of_the_method": "as §1"}, "[7]": {"molecular_target": "T4, ETV2 (Homo sapiens, UniProt O00321 1-342)", "T4 sequence": "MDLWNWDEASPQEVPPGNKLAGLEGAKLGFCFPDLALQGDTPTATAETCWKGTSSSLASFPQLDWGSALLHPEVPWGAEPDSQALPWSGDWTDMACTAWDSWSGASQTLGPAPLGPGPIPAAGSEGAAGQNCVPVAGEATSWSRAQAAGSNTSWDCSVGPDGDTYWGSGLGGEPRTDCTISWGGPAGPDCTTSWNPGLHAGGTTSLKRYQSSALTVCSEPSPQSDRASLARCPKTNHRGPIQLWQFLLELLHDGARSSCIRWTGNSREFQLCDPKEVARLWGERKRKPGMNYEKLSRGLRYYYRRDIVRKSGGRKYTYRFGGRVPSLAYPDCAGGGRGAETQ", "conditions": "protein: recombinant; tags: N-terminal GST; dsDNA, one strand shown", "summary_of_the_method": "as §1"}, "[8]": {"molecular_target": "CRX (Homo sapiens, UniProt O43186 1-299)", "sequence (O43186 whole entry)": "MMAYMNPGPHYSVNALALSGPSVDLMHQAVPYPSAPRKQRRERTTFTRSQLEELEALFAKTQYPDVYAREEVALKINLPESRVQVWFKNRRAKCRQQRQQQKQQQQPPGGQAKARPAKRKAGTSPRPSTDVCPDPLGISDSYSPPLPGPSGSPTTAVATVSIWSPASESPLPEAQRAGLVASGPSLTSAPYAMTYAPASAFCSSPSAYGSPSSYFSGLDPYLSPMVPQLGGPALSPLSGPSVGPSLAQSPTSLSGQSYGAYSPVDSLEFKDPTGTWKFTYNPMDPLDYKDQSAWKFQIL", "conditions": "protein: recombinant; tags: N-terminal GST; dsDNA, one strand shown", "summary_of_the_method": "as §1"}, "[9]": {"molecular_target": "ETV1 (Homo sapiens, UniProt P50549 1-477)", "sequence (P50549 whole entry)": "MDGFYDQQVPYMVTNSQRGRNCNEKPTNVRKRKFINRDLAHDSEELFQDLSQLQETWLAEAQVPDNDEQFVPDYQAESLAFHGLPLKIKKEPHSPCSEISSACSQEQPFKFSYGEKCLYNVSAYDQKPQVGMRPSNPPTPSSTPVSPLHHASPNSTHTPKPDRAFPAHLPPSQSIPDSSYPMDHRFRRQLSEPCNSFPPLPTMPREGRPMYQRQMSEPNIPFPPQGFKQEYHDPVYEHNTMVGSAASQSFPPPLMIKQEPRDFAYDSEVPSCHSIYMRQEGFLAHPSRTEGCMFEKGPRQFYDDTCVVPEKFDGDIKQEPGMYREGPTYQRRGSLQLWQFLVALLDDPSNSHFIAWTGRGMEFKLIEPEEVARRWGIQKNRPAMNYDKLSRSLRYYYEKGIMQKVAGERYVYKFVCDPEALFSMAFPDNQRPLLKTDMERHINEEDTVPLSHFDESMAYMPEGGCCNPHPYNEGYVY", "conditions": "protein: recombinant; tags: N-terminal GST; dsDNA, one strand shown", "summary_of_the_method": "as §1"}, "[10]": {"molecular_target": "T5, ERF (Homo sapiens, UniProt P50548 1-548)", "T5 sequence": "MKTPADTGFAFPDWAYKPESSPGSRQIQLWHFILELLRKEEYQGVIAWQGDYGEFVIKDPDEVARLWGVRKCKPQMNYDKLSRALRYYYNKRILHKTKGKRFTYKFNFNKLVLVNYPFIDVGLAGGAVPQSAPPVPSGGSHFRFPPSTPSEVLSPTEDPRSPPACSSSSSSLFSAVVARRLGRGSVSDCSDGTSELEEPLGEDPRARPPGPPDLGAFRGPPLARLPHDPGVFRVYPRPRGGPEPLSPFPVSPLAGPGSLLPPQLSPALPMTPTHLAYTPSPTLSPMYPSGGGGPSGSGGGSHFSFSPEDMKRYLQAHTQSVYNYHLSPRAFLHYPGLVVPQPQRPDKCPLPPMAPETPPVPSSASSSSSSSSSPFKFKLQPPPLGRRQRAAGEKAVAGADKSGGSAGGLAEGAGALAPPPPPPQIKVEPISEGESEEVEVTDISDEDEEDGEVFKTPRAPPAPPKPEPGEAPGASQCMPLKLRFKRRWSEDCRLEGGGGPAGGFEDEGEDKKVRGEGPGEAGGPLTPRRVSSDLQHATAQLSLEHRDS", "conditions": "protein: recombinant; tags: N-terminal GST; dsDNA, one strand shown", "summary_of_the_method": "as §1"}, "[11]": {"molecular_target": "T6, ETV3L (Homo sapiens, UniProt Q6ZN32 1-361)", "T6 sequence": "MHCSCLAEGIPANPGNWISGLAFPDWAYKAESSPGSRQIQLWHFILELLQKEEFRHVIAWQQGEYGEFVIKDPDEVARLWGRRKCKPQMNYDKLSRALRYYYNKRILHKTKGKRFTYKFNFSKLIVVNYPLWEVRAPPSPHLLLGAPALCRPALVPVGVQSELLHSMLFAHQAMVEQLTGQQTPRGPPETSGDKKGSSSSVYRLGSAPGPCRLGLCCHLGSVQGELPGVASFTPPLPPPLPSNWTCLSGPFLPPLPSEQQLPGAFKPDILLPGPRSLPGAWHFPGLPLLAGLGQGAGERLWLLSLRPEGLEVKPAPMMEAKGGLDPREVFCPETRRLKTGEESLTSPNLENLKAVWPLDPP", "conditions": "protein: recombinant; tags: N-terminal GST; dsDNA, one strand shown", "summary_of_the_method": "as §1"}, "[12]": {"molecular_target": "T7, ETS2 (Homo sapiens, UniProt P15036 1-469)", "T7 sequence": "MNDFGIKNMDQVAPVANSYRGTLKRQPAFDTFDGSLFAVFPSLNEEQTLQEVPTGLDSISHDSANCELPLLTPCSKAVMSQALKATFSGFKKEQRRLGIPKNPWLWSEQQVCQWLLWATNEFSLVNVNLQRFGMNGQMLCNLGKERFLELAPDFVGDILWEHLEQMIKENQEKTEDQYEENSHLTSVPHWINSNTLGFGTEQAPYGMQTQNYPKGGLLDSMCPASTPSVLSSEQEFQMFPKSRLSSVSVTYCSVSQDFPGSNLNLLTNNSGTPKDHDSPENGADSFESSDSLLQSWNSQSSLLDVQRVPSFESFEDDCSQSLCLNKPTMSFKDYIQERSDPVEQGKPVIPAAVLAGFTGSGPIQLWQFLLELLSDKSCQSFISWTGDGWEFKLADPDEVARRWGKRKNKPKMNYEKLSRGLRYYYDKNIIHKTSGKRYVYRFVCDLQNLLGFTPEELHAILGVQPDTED", "conditions": "protein: recombinant; tags: N-terminal GST; dsDNA, one strand shown", "summary_of_the_method": "as §1"}, "[13]": {"molecular_target": "T8, SPDEF (Homo sapiens, UniProt O95238 1-335)", "T8 sequence": "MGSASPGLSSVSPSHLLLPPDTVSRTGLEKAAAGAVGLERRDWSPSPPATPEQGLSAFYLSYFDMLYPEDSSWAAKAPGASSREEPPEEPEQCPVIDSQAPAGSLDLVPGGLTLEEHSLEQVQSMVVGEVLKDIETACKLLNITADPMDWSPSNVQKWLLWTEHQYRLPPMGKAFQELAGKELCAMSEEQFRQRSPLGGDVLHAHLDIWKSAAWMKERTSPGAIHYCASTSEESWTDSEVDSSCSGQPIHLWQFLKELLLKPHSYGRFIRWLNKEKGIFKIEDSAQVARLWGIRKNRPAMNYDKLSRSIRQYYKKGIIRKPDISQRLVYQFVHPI", "conditions": "protein: recombinant; tags: N-terminal GST; dsDNA, one strand shown", "summary_of_the_method": "as §1"}, "[14]": {"molecular_target": "T9, ETV7 (Homo sapiens, UniProt Q9Y603 1-341)", "T9 sequence": "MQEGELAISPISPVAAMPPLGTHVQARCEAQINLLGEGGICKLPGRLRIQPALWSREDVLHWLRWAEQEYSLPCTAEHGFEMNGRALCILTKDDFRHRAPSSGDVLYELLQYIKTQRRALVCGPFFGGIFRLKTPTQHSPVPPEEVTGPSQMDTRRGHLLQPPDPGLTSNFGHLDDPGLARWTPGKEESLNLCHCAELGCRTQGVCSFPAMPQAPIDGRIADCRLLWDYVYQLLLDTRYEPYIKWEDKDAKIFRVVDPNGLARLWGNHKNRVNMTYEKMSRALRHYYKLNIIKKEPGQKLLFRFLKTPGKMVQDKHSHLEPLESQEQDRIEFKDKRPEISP", "conditions": "protein: recombinant; tags: N-terminal GST; dsDNA, one strand shown", "summary_of_the_method": "as §1"}, "[15]": {"molecular_target": "T10, ELF5 (Homo sapiens, UniProt Q9UKW6-2 1-255)", "T10 sequence": "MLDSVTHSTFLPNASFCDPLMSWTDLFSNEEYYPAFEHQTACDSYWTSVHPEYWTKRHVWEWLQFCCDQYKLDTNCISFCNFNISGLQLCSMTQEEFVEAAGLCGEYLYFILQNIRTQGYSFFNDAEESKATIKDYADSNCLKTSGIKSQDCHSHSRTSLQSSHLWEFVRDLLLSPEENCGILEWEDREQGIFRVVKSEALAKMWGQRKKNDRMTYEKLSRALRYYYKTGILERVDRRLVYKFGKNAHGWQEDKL", "conditions": "protein: recombinant; tags: N-terminal GST; dsDNA, one strand shown", "summary_of_the_method": "as §1"}, "[16]": {"molecular_target": "T11, ETV3 (Homo sapiens, UniProt P41162-2 1-143)", "T11 sequence": "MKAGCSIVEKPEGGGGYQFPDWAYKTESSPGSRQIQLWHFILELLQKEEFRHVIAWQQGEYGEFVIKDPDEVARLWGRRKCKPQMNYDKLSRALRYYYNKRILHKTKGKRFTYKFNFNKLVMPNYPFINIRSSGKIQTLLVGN", "conditions": "protein: recombinant; tags: N-terminal GST; dsDNA, one strand shown", "summary_of_the_method": "as §1"}, "[17]": {"molecular_target": "ETV6 (Homo sapiens, UniProt P41212 1-452)", "sequence (P41212 whole entry)": "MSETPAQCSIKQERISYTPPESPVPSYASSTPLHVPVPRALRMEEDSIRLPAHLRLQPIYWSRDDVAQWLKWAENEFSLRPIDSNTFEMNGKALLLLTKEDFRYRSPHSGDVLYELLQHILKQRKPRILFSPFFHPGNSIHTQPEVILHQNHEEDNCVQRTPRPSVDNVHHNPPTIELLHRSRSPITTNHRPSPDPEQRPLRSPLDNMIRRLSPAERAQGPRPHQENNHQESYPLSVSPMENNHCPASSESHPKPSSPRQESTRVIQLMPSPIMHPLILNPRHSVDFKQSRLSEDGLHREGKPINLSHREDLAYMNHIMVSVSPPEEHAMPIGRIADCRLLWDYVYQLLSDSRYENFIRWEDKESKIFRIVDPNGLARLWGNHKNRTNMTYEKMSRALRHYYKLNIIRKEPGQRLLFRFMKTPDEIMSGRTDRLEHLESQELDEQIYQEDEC", "conditions": "protein: recombinant; tags: N-terminal GST; dsDNA, one strand shown", "summary_of_the_method": "as §1"}}, "data": [{"sequence": "ATTCAG", "values": [{"measurement": "binding signal", "setting": "[1]", "value": "1.03 fold enrichment (6-mer frequency, TF over GST control)"}, {"measurement": "binding signal", "setting": "[2]", "value": "1.1 fold enrichment (6-mer frequency, TF over GST control)"}, {"measurement": "binding signal", "setting": "[3]", "value": "1.17 fold enrichment (6-mer frequency, TF over GST control)"}, {"measurement": "binding signal", "setting": "[4]", "value": "1.17 fold enrichment (6-mer frequency, TF over GST control)"}, {"measurement": "binding signal", "setting": "[5]", "value": "1.13 fold enrichment (6-mer frequency, TF over GST control)"}, {"measurement": "binding signal", "setting": "[6]", "value": "1.08 fold enrichment (6-mer frequency, TF over GST control)"}, {"measurement": "binding signal", "setting": "[7]", "value": "1.02 fold enrichment (6-mer frequency, TF over GST control)"}, {"measurement": "binding signal", "setting": "[8]", "value": "1.07 fold enrichment (6-mer frequency, TF over GST control)"}, {"measurement": "binding signal", "setting": "[9]", "value": "1.07 fold enrichment (6-mer frequency, TF over GST control)"}, {"measurement": "binding signal", "setting": "[10]", "value": "1.15 fold enrichment (6-mer frequency, TF over GST control)"}, {"measurement": "binding signal", "setting": "[11]", "value": "1.2 fold enrichment (6-mer frequency, TF over GST control)"}, {"measurement": "binding signal", "setting": "[12]", "value": "1.14 fold enrichment (6-mer frequency, TF over GST control)"}, {"measurement": "binding signal", "setting": "[13]", "value": "1.05 fold enrichment (6-mer frequency, TF over GST control)"}, {"measurement": "binding signal", "setting": "[14]", "value": "1.02 fold enrichment (6-mer frequency, TF over GST control)"}, {"measurement": "binding signal", "setting": "[15]", "value": "1.08 fold enrichment (6-mer frequency, TF over GST control)"}, {"measurement": "binding signal", "setting": "[16]", "value": "1.12 fold enrichment (6-mer frequency, TF over GST control)"}, {"measurement": "binding signal", "setting": "[17]", "value": "1.02 fold enrichment (6-mer frequency, TF over GST control)"}]}]}
